The nature of assay [1]: antimalarial activity against Dd2 strain (AID 2302;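 active = growth inhibition above 50% at the single 2 µM test dose, taken to imply half-maximal potency below 2 µM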;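 note: 0% = DMSO untreated growth and 100% = chloroquine plus artemisinin killed control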). The following applies: P. falciparum Dd2 in RBCs, LDH growth readout, 72 h; at 2 µM; hits give high values.
Assay [2] is described as follows: human hepatoma cell viability loss – ATP luminescence, cytotoxicity control for P. falciparum antimalarial project, primary screen (AID 2303;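 active = inhibition above 50%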;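 note: 0% = DMSO wells and 100% = digitonin-killed cells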). The note with it: HepG2 viability, 24-48 h, at 10 µM, hits give high values.
Assay [3] addresses L-lactate dehydrogenase (Plasmodium falciparum (isolate CDC / Honduras)) (UniProt Q27743). The assay is described as follows: PfLDH activity inhibition – cell lysate, 3D7 strain, counter-screen for P. falciparum growth inhibition project (AID 2304).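 Note: 0% = vehicle and 100% = reference inhibitor.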 The note with it: P. falciparum 3D7 crude extract, LDH APAD/NBT absorbance; at 2 µM; hits give high values.
Assay [4] can be described thus: inhibition of 3D7 malaria parasite growth – strain 3D7 (AID 2306).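 Note: 0% = DMSO wells and 100% = chloroquine plus artemisinin control wells.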 The note with it: P. falciparum 3D7 erythrocytic growth, LDH absorbance, 72 h; at 2 µM; hits give high values.
For assay [5], the target named is Calcium-dependent protein kinase 1 (Plasmodium falciparum (isolate 3D7)) (UniProt P62344). The assay is described as follows: PfCDPK1 kinase inhibitors, biochemical, TCAMS library (AID 1159585; cut-off not given, nearly all actives have IC50 up to about 0.98 µM;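 note: inhibitors leave more ATP so luminescence rises with inhibition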). The note with it: recombinant PfCDPK1, Kinase-Glo ATP depletion luminescence.
Chain of Calcium-dependent protein kinase 1 (Plasmodium falciparum (isolate 3D7)) (P62344 whole entry, looked up): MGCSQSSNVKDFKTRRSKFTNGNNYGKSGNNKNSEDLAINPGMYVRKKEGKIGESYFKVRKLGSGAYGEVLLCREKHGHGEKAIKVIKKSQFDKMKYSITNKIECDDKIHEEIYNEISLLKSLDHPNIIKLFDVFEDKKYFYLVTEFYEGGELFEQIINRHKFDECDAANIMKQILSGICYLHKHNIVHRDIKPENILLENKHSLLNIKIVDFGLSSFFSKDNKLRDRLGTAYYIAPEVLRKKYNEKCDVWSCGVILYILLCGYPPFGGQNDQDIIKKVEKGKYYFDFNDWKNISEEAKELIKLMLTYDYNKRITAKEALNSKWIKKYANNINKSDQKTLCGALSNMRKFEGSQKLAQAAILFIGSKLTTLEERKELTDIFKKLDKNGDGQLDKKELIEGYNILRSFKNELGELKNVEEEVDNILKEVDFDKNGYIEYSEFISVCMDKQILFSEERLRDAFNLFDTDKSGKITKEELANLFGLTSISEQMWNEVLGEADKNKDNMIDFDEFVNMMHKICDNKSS
In assay [6] the target is Plasmodium falciparum protein kinase 6 (PK6, PF3D7_1337100) (UniProt Q8IDW1). The assay is described as follows: PfPK6 kinase inhibitors, biochemical, TCAMS library (AID 1159586). The note with it: recombinant PfPK6, Kinase-Glo ATP depletion luminescence. (In general: Kinase-Glo reads ATP consumption through a luciferase reaction.)
Chain of Plasmodium falciparum protein kinase 6 (PK6, PF3D7_1337100) (Q8IDW1 1-305): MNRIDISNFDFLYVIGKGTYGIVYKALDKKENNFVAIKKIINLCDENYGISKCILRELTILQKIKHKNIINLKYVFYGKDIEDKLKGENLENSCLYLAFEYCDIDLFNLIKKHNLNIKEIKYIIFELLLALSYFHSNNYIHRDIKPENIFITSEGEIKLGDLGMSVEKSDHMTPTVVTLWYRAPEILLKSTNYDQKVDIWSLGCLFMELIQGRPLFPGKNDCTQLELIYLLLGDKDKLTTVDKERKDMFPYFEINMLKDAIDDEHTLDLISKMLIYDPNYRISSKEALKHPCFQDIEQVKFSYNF
Assay [7] deals with Protein kinase 7 (PK7), Plasmodium falciparum 3D7 (PF3D7_0213400) (UniProt Q7YTF7). The assay is described as follows: inhibition of Plasmodium PK7 catalytic activity – biochemical, TCAMS antimalarial set, Kinase-Glo luminescence (AID 1159587). The following applies: recombinant PfPK7, Kinase-Glo ATP depletion luminescence.
Chain of Protein kinase 7 (PK7), Plasmodium falciparum 3D7 (PF3D7_0213400) (Q7YTF7 1-343): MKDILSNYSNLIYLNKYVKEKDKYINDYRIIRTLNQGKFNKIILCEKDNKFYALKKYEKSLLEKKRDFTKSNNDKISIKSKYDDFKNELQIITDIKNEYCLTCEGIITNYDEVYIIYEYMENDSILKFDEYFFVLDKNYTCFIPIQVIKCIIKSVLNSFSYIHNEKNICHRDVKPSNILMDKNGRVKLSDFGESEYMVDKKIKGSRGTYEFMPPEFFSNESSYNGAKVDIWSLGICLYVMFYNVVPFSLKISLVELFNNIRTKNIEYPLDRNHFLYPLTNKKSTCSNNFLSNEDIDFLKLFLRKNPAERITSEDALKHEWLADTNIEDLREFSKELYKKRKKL
Assay [8] deals with Calcium-dependent protein kinase 4 (Plasmodium falciparum (isolate 3D7)) (UniProt Q8IBS5). The assay is described as follows: PfCDPK4 kinase inhibitors, biochemical, TCAMS library (AID 1159588; cut-off not given, nearly all actives have IC50 up to about 0.91 µM). The following applies: recombinant PfCDPK4, Kinase-Glo ATP depletion luminescence.
Chain of Calcium-dependent protein kinase 4 (Plasmodium falciparum (isolate 3D7)) (Q8IBS5 whole entry, looked up): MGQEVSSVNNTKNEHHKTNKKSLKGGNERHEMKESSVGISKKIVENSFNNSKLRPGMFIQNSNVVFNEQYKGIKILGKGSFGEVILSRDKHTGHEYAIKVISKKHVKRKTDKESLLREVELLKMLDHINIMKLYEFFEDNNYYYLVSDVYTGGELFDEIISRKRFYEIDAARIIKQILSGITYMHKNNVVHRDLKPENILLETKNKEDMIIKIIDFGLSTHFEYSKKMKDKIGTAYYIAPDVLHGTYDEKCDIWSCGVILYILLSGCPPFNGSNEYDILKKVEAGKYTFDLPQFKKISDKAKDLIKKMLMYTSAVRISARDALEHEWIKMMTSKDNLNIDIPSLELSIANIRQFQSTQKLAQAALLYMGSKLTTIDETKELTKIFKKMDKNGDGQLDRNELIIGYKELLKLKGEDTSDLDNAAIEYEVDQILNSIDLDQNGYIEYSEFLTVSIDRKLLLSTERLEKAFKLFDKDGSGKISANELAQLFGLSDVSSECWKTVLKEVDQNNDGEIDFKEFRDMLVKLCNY

A number with no mark means an inactive call. For some of these results: Measured potencies and affinities stand elsewhere. Activity calls are given as the source filed them. Unless noted, the rule behind the calls is not given here.

For orientation: inhibition means the relative decrease from the control value, in per cent.

Chain of L-lactate dehydrogenase (Plasmodium falciparum (isolate CDC / Honduras)) (Q27743 whole entry, looked up): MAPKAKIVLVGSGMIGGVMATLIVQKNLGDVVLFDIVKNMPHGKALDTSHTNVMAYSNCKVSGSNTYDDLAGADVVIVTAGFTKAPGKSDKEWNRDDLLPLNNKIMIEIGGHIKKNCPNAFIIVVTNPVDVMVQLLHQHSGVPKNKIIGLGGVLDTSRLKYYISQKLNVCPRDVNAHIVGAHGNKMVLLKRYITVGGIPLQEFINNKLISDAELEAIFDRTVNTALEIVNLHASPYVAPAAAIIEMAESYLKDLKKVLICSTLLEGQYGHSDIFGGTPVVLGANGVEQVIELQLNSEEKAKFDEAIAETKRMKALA

Turning to `Cc1ccnc2nc(C(=O)Nc3cc(Cl)ccc3N3CCOCC3)nn12`, the growth inhibition was 63% (active) in assay [1] and 84% (active) in assay [4]. Moreover, the inhibition was -4% in assay [2] and -1% in assay [3]. In addition, the outcome in assay [5], in assay [6], in assay [7] and in assay [8] was inactive.

In the case of `COc1cc2nc(N3CCC(CNC(=O)/C=C/c4ccccc4F)CC3)nc(N)c2cc1OC`, the growth inhibition in assay [1] is 88% (active); in assay [4], 100% (active). For the same molecule, the figures for the inhibition in assay [2] and in assay [3] were -4% and 5%, respectively. Moreover, the result in assay [5], in assay [6], in assay [7] and in assay [8] was inactive.

Regarding `CCCC1N=C(N)N=C(N)N1c1cccc([N+](=O)[O-])c1` (stereo not given), the growth inhibition in assay [1] is 1%; in assay [4], 96% (active). The inhibition in assay [2] was -4%; in assay [3], 3%. In addition, the outcome in assay [5], in assay [6], in assay [7] and in assay [8] was inactive.

With `COc1cc(CN2CCC(CO)(Cc3cccc(C(F)(F)F)c3)CC2)c(Cl)cc1O`, the values for the growth inhibition in assay [1] and in assay [4] were 64% (active) and 99% (active), respectively. Also, the values for the inhibition in assay [2] and in assay [3] were 12% and 6%, respectively. The outcome in assay [5], in assay [6], in assay [7] and in assay [8] was inactive.

As to `CCCCCCc1cc(OC)c(OC)cc1C(C)Nc1ccnc2cc(Cl)ccc12` (stereo not given), the growth inhibition was 79% (active) in assay [1] and 95% (active) in assay [4]. Besides, the inhibition is 6% in assay [2] and -4% in assay [3]. Besides, the result in assay [5], in assay [6], in assay [7] and in assay [8] was inactive.

`CC(C)N1CCN(C(CN2CCN(CCCOc3cccc(-c4ccccc4)c3)CC2)c2ccc(F)cc2)CC1` (stereo not given): the growth inhibition in assay [1] is 99% (active); in assay [4], 100% (active). The results for the inhibition in assay [2] and in assay [3] were 100% (active) and -2%, respectively. Further, the result in assay [5], in assay [6], in assay [7] and in assay [8] was inactive.

Regarding `O=C(/C=C/c1ccc(Cl)c(Cl)c1)NCCCCCN1CCC(NC(=O)c2cc(Cl)ccc2F)CC1`, the growth inhibition in assay [1] was 32%; in assay [4] it was 92% (active). In addition, the inhibition in assay [2] is 48%; in assay [3], 4%. For the same molecule, the outcome in assay [5], in assay [6], in assay [7] and in assay [8] was inactive.

Regarding `Cc1cc(C)cc(OCC(O)CN(CCN2CCOCC2)C(=O)Nc2ccc(Br)cc2)c1` (stereo not given), the values for the growth inhibition in assay [1] and in assay [4] were 19% and 85% (active), respectively. Moreover, the inhibition in assay [2] was 7%; in assay [3], 0%. Further, the result in assay [5], in assay [6], in assay [7] and in assay [8] was inactive.

On to `Cc1cc(NC(=O)NCCN2CCC(NS(=O)(=O)c3ccccc3F)CC2)c2ccccc2n1`, for which the results for the growth inhibition in assay [1] and in assay [4] were 44% and 81% (active), respectively. Also, the figures for the inhibition in assay [2] and in assay [3] were 0% and -4%, respectively. Also, the result in assay [5], in assay [6], in assay [7] and in assay [8] was inactive.

Take `Nc1ccc2[nH]cc(C3CCN(CC4CCN(C(=O)/C=C/c5ccc(Cl)c(Cl)c5)CC4)CC3)c2n1`: the growth inhibition in assay [1] is 97% (active); in assay [4], 99% (active). In addition, the values for the inhibition in assay [2] and in assay [3] were 53% (active) and -2%, respectively. Further, the outcome in assay [5], in assay [6], in assay [7] and in assay [8] was inactive.

For the molecule `CC(C)C[C@H](NC(=O)[C@H](Cc1ccccc1)NC(=O)CCN1C(=O)COc2ccc(C(=O)O)cc21)C(=O)NC(CC1CCCCC1)C(O)CC(=O)NCCCn1ccnc1` (stereo not given in full), the growth inhibition is -4% in assay [1] and 99% (active) in assay [4]. For the same molecule, the results for the inhibition in assay [2] and in assay [3] were -3% and -8%, respectively. In addition, the outcome in assay [5], in assay [6], in assay [7] and in assay [8] was inactive.

Regarding `Cc1cc(C(F)(F)F)n2nc(C3CCN(Cc4cc(C)c(O)c(C)c4)C3)cc2n1` (stereo not given), the values for the growth inhibition in assay [1] and in assay [4] were 99% (active) and 98% (active), respectively. The results for the inhibition in assay [2] and in assay [3] were 34% and 0%, respectively. Moreover, the outcome in assay [5], in assay [6], in assay [7] and in assay [8] was inactive.

With `O=C(NC1CCC1)C1CCN(C(c2ccc(Cl)cc2)c2ccc(Cl)cc2)CC1`, the figures for the growth inhibition in assay [1] and in assay [4] were 70% (active) and 95% (active), respectively. The inhibition in assay [2] is 6%; in assay [3], 8%. Further, the outcome in assay [5], in assay [6], in assay [7] and in assay [8] was inactive.

With `Clc1ccc2c(NN=Cc3ccccc3)ccnc2c1`, the growth inhibition in assay [1] was 94% (active); in assay [4], 100% (active). In addition, the inhibition was -6% in assay [2] and -3% in assay [3]. Moreover, the outcome in assay [5], in assay [6], in assay [7] and in assay [8] was inactive.

For the molecule `CCCCCc1cc(OC(=O)CCCN(CC)CC)c2c(c1)OC(C)(C)C=C2C1=CCN(Cc2ccc3ccccc3c2)CC1`, the growth inhibition is 92% (active) in assay [1] and 100% (active) in assay [4]. Further, the inhibition in assay [2] is 94% (active); in assay [3], -2%. The result in assay [5], in assay [6], in assay [7] and in assay [8] was inactive.

Regarding `COc1ccc2ncc(Cl)c(CCN3C[C@H](CNCc4ccc5c(n4)NC(=O)CS5)[C@H](O)C3)c2n1`, the growth inhibition was 16% in assay [1] and 94% (active) in assay [4]. Further, the inhibition is 2% in assay [2] and 3% in assay [3]. Further, the outcome in assay [5], in assay [6], in assay [7] and in assay [8] was inactive.

Take `COc1cc(C(=O)Nc2cccc(-c3cn4cccc(C)c4n3)c2)cc(OC)c1OC`: the growth inhibition in assay [1] is 77% (active); in assay [4], 99% (active). Further, the inhibition in assay [2] was -3%; in assay [3], -1%. The outcome in assay [5], in assay [6], in assay [7] and in assay [8] was inactive.

Regarding `Cc1cc(-c2ccc(S(=O)(=O)Nc3cc4c(cc3OC(C)C)CCN(C)CC4)cc2)ccc1Cl`, the growth inhibition in assay [1] is 19%; in assay [4], 90% (active). The inhibition is 33% in assay [2] and -1% in assay [3]. Moreover, the result in assay [5], in assay [6], in assay [7] and in assay [8] was inactive.

For `NC1CCCN(Cc2ccc(-c3ccc(-c4nc5ccc(F)cc5[nH]4)s3)cc2)C1` (stereo not given), the results for the growth inhibition in assay [1] and in assay [4] were 98% (active) and 100% (active), respectively. Moreover, the inhibition in assay [2] was 40%; in assay [3], 1%. In addition, the outcome in assay [5], in assay [6], in assay [7] and in assay [8] was inactive.

With `O=C(Nc1ccc(OC2CCN(Cc3ccc(F)cc3)CC2)c(Cl)c1)c1ccccc1`, the growth inhibition in assay [1] is 89% (active); in assay [4], 90% (active). The inhibition in assay [2] is 16%; in assay [3], -4%. The outcome in assay [5], in assay [6], in assay [7] and in assay [8] was inactive.

These data come from PubChem BioAssay.
